Measured values as given in PubChem BioAssay AID1851 (National Center for Advancing Translational Sciences (NCATS), 2009).
About 5,100 (32%) of roughly 16,000 compounds were called active. Inconclusive results (about 25%) are left out. This is one part of the list. Unmarked numbers belong to inactive results. The call rests on the fitted dose curve; in most records, active means well fitted curve in the direction sought with a large enough effect; inconclusive means small, poorly fitted or top-dose-only effect, or effect the other way; inactive means no such curve, though single readings can be large or run the other way.

biological target: Cytochrome P450 3A4 (Homo sapiens) (UniProt P08684); assay: Cytochrome panel assay with activity outcomes; settings: recombinant CYP, pro-luciferin dealkylation, luminescence, p450-cyp3a4; series mostly up to 57.1 µM; activity, negative = inhibition: at the top concentration
On the % scale 0 is the no-effect control and ±100 the full control effect.

Cytochrome P450 3A4 (Homo sapiens), sequence (P08684 whole entry, looked up): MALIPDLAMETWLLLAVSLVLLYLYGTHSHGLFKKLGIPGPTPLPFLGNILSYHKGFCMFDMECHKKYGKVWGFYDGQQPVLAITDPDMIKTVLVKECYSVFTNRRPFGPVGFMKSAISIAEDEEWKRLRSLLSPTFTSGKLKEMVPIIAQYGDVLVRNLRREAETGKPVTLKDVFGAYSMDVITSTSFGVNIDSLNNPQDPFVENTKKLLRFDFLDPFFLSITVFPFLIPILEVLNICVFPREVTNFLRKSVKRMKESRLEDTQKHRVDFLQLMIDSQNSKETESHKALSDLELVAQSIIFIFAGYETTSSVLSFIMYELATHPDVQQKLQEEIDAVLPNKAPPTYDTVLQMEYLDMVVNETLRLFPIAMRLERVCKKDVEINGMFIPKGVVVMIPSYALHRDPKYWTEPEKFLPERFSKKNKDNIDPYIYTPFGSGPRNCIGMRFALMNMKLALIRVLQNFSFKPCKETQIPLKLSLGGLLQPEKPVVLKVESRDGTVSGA

| SMILES | AC50 | activity, negative = inhibition |
| --- | --- | --- |
| Cc1cc2c(c(=O)o1)[C@H](O)[C@H]1O[C@@H]1C2=O |  | -24.9% [at 11.4 µM] |
| CC(=O)Nc1nc(NC(C)=O)c2[nH]c(CO)nc2n1 |  | -3.45% [at 11.4 µM] |
| NCCNC(=S)S |  | -20.2% [at 11.4 µM] |
| O=C(CC(=O)c1ccncc1)c1ccccc1 | 3.16 µM (active) |  |
| Cc1ccc(NC(=O)c2ccccc2C(=O)O)cc1C |  | -9.2% [at 11.4 µM] |
| Cc1cc(C)c(NC(=O)NC(=O)c2ccc(F)cc2)c(C)n1 |  | -0.466% |
| O=C(C1CCN(S(=O)(=O)c2cccc3cccnc23)CC1)N1CCN(c2ccccn2)CC1 | 3.55 µM (active) |  |
| COC(=O)[C@@]1(Cc2ccccc2)[C@H]2c3cc(C(=O)N4CCCC4)n(Cc4ccc(O)c(OC)c4)c3C[C@H]2CN1C(=O)c1ccccc1 | 2 µM (active) |  |
| CC(=O)NCCNc1ncnc2ccc(-c3ccccc3C)cc12 | 12.6 µM (active) |  |
| CCOC(=O)c1ccccc1OCc1cc(/C=N/n2cnnc2)ccc1OC |  | 14.7% |
| Cc1cc(C(F)F)n2ncc(C(=O)NCc3ccccc3C(F)(F)F)c2n1 |  | 8.24% |
| CCc1cccc(NC(=O)CN(C)S(=O)(=O)c2cnc[nH]2)c1 | 2.51 µM (active) |  |
| O=C(O)c1cccc(N2CCCC2=O)c1 | 8.91 µM (active) |  |
| O=[N+]([O-])c1c(NCCO)cc(Sc2nc3ccccc3s2)c2nonc12 | 25.1 µM (active) |  |
| COc1ccc(C(=O)Nc2cccc(-c3cnc4ccccc4n3)c2)cc1 | 2.51 µM (active) |  |
| CN(C)S(=O)(=O)Nc1ccccn1 |  | -8.58% [at 11.4 µM] |
| O=C(Nc1ncc(Cc2cc(Cl)ccc2Cl)s1)c1ccc([N+](=O)[O-])cc1 | 6.31 µM (active) |  |
| COc1ccc(CCN(C)Cc2ccc(OCc3ccccc3)c(OC)c2)cc1OC | 0.631 µM (active) |  |
| CC(C)(C)N1C(=O)[C@@H]2[C@H]3C(=CC[C@H]2C1=O)C(=O)[C@H]1O[C@H]1[C@H]3O |  | -4.13% [at 11.4 µM] |
| COc1ccc(-c2csc(N3C(=N)SCC3=O)n2)cc1 |  | -23.4% |
| COCCNc1cc(-c2ccccc2C)ncn1 |  | -2.95% |
| CCCC[C@@H]1C[C@H]1C(NC(=O)c1cccs1)c1ccc(C(F)(F)F)cc1 (stereo not given in full) | 3.16 µM (active) |  |
| COc1ccccc1CN1CC2(CCN(S(C)(=O)=O)CC2)C1 |  | -33.1% |

| SMILES | AC50 | activity, negative = inhibition |
| --- | --- | --- |
| COc1ccc2nc(NCN3C(=O)c4ccccc4C3=O)sc2c1 |  | -27.9% [at 11.4 µM] |
| CCOC(=O)c1c(-c2ccc(C)cc2)csc1NC(=O)C1CC=CCC1C(=O)O (stereo not given) |  | -2.99% [at 2.29 µM] |
| O=C(C/C=N/OCc1ccc(Cl)cc1Cl)c1ccc(Cl)cc1 | 25.1 µM (active) |  |
| COCCNc1ncnc2ccc(-c3ccoc3)cc12 |  | -6.63% |
| COCC(=O)Nc1ccc(-c2cn3cccnc3n2)cc1 |  | -9.62% |
| Cc1ccc(C2/C(=C(/O)c3ccc(Cl)cc3)C(=O)C(=O)N2CC2CCCO2)o1 (stereo not given) |  | -22.7% |
| N#Cc1cc2nc(O)c(O)nc2cc1[N+](=O)[O-] | inactive |  |
| O=c1ccc(-c2ccccc2)n[nH]1 |  | -16.6% [at 11.4 µM] |
| COc1cc(C(=O)NCCC(=O)NCc2ccc3c(c2)OCO3)cc(OC)c1OC | 0.447 µM (active) |  |
| C/C(=N\N1CCN(C2c3ccccc3-c3ccccc32)CC1)c1ccncc1 | 1 µM (active) |  |
| c1ccc2[nH]c(NC3=NCCC3)nc2c1 |  | 8.35% |
| Cc1cc(/C=C(/C#N)C(=O)Nc2ccccc2)c(C)n1-c1cccnc1 |  | 23.5% |
| COc1ccc(CCN2CC34C=CC(O3)C(C(=O)NCc3ccccc3)C4C2=O)cc1OC (stereo not given) | 2.82 µM (active) |  |
| CC(=O)C=NCC(=O)O |  | -0.504% [at 11.4 µM] |
| Cc1cccc(-n2cnc(C(=O)NC3CCCCCC3)c2)n1 | 14.1 µM (active) |  |
| CS(=O)(=O)N1CCC2(CC1)CN(c1ccncc1)C2 |  | -5.09% |
| CCCCCn1c(=O)c(C(=O)c2ccccc2)nc2ccccc21 |  | -5.99% [at 2.29 µM] |
| CCc1ccccc1NC(=O)c1ccc(-n2c(C)ccc2C)cc1 | 17.8 µM (active) |  |
| Cn1cccc1/C=N/NC(=O)c1sc2ccccc2c1Cl | 8.91 µM (active) |  |
| O=C(O)CCc1nc(-c2ccccc2-n2cccc2)no1 | 2.51 µM (active) |  |
| Cc1ccccc1C(C(=O)NCc1ccccc1)N(Cc1ccco1)C(=O)c1ccccn1 (stereo not given) | 3.16 µM (active) |  |
| CCOc1cc(/C=N/NC(=O)CN2CCCCC2)ccc1OCc1ccccc1 |  | -6.35% [at 2.29 µM] |
